Among the data in PubChem BioAssay AID463173 (ICCB-Longwood Screening Facility, Harvard Medical School, 2010) are survival values, retold here.

Out of some 52,000 compounds screened, about 4,300 (8.3%) were called active. Rule as the data show it: active = survival mostly below about 52% (no sharp cut-off); inactive = mostly above about 56%. The sample as a whole holds a higher share of actives than the screen did.

This assay deals with DeltatarO mutant. Nature of the assay: S. aureus survival, RN4220 and DeltatarO strains – OD600, teichoic acid synthesis inhibitors, primary screen (AID 463173). As to conditions: S. aureus RN4220 wild type/DeltatarO growth, OD600, 18 h, stronger effect = lower value, screened at 18.75 µg/mL (by protocol).
In the case of `COc1ccc(OC)c(/C=C(/C#N)c2nc(-c3ccc(-c4ccccc4)cc3)cs2)c1`, the survival was 52% (inactive).

Consider `Cc1c(-c2ccc(Br)cc2)c(=O)oc2ccc(OC(=O)N3CCOCC3)cc12`, for which the survival was 86% (inactive).

Take `COc1cccc(N2CC(NC(=O)C3CC3)CC2=O)c1` (stereo not given): the survival is 105% (inactive).

For `CCc1ccc(Nc2ncnc3sc4c(c23)CCCC4)cc1`, the survival was 72% (inactive).

`Cc1cc(C)cc(NC(=O)N2CCC(N3CCN(Cc4ccccc4)C(=O)C3=O)CC2)c1`: the survival is 77% (inactive).

Turning to `Cc1ccc(S(=O)(=O)CCC(=O)N2CCN(c3nc4c(C)c(C)ccc4s3)CC2)cc1`, the survival was 92% (inactive).

Turning to `CCOC(=O)c1c(C)[nH]c(C)c1S(=O)(=O)N(C)CC(=O)Nc1cc(Cl)ccc1C`, the survival was 94% (inactive).

Take `O=C(Nc1nc2n(n1)C(c1ccccc1)C=C(c1ccc(Cl)cc1)N2)c1ccco1` (stereo not given): the survival is 42% (inactive).

Consider `COc1ccc(Cn2cc(C(=O)c3ccc(F)cc3)c(=O)c3cc4c(cc32)OCCO4)cc1`, for which the survival is 66% (inactive).

With `Cc1cccc(N(CC(=O)NCCSCc2ccc(Cl)cc2)S(C)(=O)=O)c1C`, the survival is 33% (active).

On to `O=C(Nc1cccc(C(F)(F)F)c1)c1cccs1`, for which the survival is 95% (inactive).

For the compound `CCCn1c(CCC(=O)Nc2ccccc2OC)nc2cccnc21`, the survival is 88% (inactive).

With `COc1ccc(C)cc1NC(=O)N(C(C)C)C1CCN(C(C)=O)CC1`, the survival is 75% (inactive).

On to `CC(=O)c1ccc(NC(=O)Cn2ncc3c4ccccc4n(Cc4ccccc4)c3c2=O)cc1`, for which the survival is 73% (inactive).

Regarding `COc1cccc(CNC(=O)c2c(C)nn(-c3cccc(C)c3)c2-n2cccc2)c1`, the survival was 81% (inactive).

As to `COc1ccc2oc(=O)c(C(=O)NCc3ccco3)cc2c1`, the survival was 100% (inactive).

As for `CCOC(=O)COc1ccc(F)cc1C(=O)c1ccn2nc(-c3ccc(C)cc3)cc2n1`, the survival was 80% (inactive).

As for `COc1cc(NS(=O)(=O)c2cc(Br)cc3c2N(C(=O)C2CC2)CC3)cc(OC)c1`, the survival was 99% (inactive).

As for `CCn1c(C(=O)NCc2ccc(OC(C)C)cc2)cc2oc3ccccc3c21`, the survival was 33% (active).

Consider `Cc1ccc(C=C2C(=O)N(C)C(=O)N(C)C2=O)cc1`, for which the survival is 82% (inactive).

On to `COc1cccc(NS(=O)(=O)c2ccc3[nH]cc(C(=O)N4CCCCCC4)c(=O)c3c2)c1`, for which the survival was 124% (inactive).

For the compound `CC(C)(C)OC(=O)N1CCC(c2c(C(=O)NCc3ccccn3)cnn2-c2ccccc2Cl)CC1`, the survival was -4% (active).

With `CCOc1ccc(NC(=O)CCc2c(C)nc3nc(-c4cc(OC)cc(OC)c4)nn3c2C)cc1`, the survival was 78% (inactive).

As for `CCOC(=O)c1ccc(NC(=O)Nc2cc3c(cc2N2CCCCC2)n(CC)c(=O)n3CC)cc1`, the survival was 57% (active).

Take `COc1ccc(NC(=O)c2coc(C)c2)cc1`: the survival was 82% (inactive).

In the case of `Cc1cc(=O)n2c(C(=O)Nc3ccc(Br)cc3)c(C(=O)Nc3ccccc3)sc2n1`, the survival is 62% (inactive).

As for `Cc1ccc(CNC(=O)C2CCCN(S(=O)(=O)c3cn(C)cn3)C2)cc1` (stereo not given), the survival was 94% (inactive).

`O=C(CN1C(=O)COc2ccc(S(=O)(=O)N3CCCCCC3)cc21)N1CCN(c2ccc(F)cc2)CC1`: the survival is 67% (inactive).

As for `Cc1ccc(CSc2oc(-c3cccs3)nc2S(=O)(=O)c2ccccc2)cc1`, the survival is 65% (inactive).

As for `COc1ccc(NC(=O)CSc2nc(-c3ccco3)cc(C(F)(F)F)n2)cc1Cl`, the survival was 38% (active).

Consider `Cc1ccc(CCNC(=O)c2ccc3c(Cl)c4c(nc3c2)CCCC4)cc1`, for which the survival is 61% (inactive).

Consider `Cc1ccc2nc(-c3cccc(NC(=O)c4ccc(Br)o4)c3)oc2c1`, for which the survival was 15% (active).

On to `COc1ccccc1N1CCN(C(=O)c2cc3c(=O)n(Cc4cccs4)ccc3nc2C)CC1`, for which the survival was 74% (inactive).

For the compound `O=C(CSC1=NC(=O)C(c2ccccc2)C(=O)N1)Nc1nncs1` (stereo not given), the survival is 70% (inactive).

Turning to `O=C(O)c1ccc(-c2cccc(Cl)c2)o1`, the survival is 67% (inactive).

For the compound `CCOCCCNC(=O)c1ccc(-n2c(-c3ccccc3)cc3c2CCCC3)cc1`, the survival is 69% (inactive).

`Cc1cccc(NC(=O)c2cc(-c3ccc4c(c3)OCCO4)on2)c1`: the survival is 69% (inactive).

`CCCC(=O)n1nc(-c2cccnc2)nc1NCc1ccccc1`: the survival was 81% (inactive).

With `CC(CN=CC1=C(O)CC(C)(C)CC1=O)N=CC1=C(O)CC(C)(C)CC1=O` (stereo not given), the survival is 101% (inactive).

Consider `CCOC(=O)c1c(C)[nH]c(C)c1S(=O)(=O)NCC(=O)NCc1cccc(Br)c1`, for which the survival is 130% (inactive).

As to `CCCOc1ccc(C2c3c(-c4ccccc4O)n[nH]c3C(=O)N2Cc2cccnc2)cc1` (stereo not given), the survival was 3% (active).

As for `COc1ccc(NC(=O)CN(C)S(=O)(=O)c2cccc3nsnc23)cc1`, the survival is 106% (inactive).

As for `CCC1=Nc2cc(C(=O)N3CCC(C)CC3)ccc2Sc2ccc(C)cc21`, the survival is -4% (active).

As to `COc1ccc(-c2nnc(Nc3ccc(OC)c(C(N)=O)c3)c3ccccc23)cc1`, the survival is 41% (active).

With `Cc1cccc(N(C)S(=O)(=O)c2nnc(NC(=O)C(C)Oc3ccccc3)s2)c1` (stereo not given), the survival was 54% (inactive).

With `CC(=O)Nc1nonc1-c1nnc(SCC(=O)Nc2cc(C)ccc2C)n1-c1ccccc1`, the survival is 104% (inactive).

For the compound `CCOC(=O)c1ccn(-c2nc(-c3cccc(OC)c3)cc(C(F)(F)F)n2)n1`, the survival is 18% (active).

As to `CCOC(=O)c1c(NC(=O)c2cc(-c3ccc(Br)cc3)on2)sc(C)c1C`, the survival is 166% (inactive).

For the compound `COc1ccc(OC)c(CCNC(=O)c2ccc3[nH]c(C)c(C)c3c2)c1`, the survival is 107% (inactive).

`COc1ccc(Cl)cc1NC(=O)C(OC)c1ccccc1` (stereo not given): the survival was 83% (inactive).

As for `CCOC(=O)c1ccc2ncc(C(=O)OCC)c(NCCc3ccc(OC)c(OC)c3)c2c1`, the survival is 53% (inactive).

In the case of `CCN1CCC(N(Cc2ccc3c(c2)OCO3)C(=O)Nc2cc(Cl)ccc2C(=O)OC)CC1`, the survival was 126% (inactive).

Consider `Cc1cc(=O)n2c(C(=O)Nc3ccc(C)c(C)c3)c(C(=O)Nc3ccccc3)sc2n1`, for which the survival was 52% (inactive).

For `Cc1ccc2c(CC(=O)Nc3ccc(S(=O)(=O)N4CCCCC4C)cc3)coc2c1C` (stereo not given), the survival was 53% (inactive).

For the compound `Cc1ccc(C)c(NC(=O)CCc2nc(-c3ccc(C(C)(C)C)cc3)no2)c1`, the survival is 69% (inactive).

Turning to `O=C(NCc1ccccc1F)C1CCN(Cc2cc3ccccc3n2Cc2cccc(Cl)c2)CC1`, the survival was 78% (inactive).

In the case of `Cc1ccc(-c2[nH]c3c(c2-c2c(-n4cccc4)n(C)c(=O)[nH]c2=O)c(=O)[nH]c(=O)n3C)cc1`, the survival was 65% (inactive).

Consider `CCc1ccc(Nc2nc3ccccc3c3nnc(C)n23)cc1`, for which the survival is 92% (inactive).

For `CCN(C(=O)c1cc2c(=O)n(CC)c3ccccc3c2s1)c1cccc(C(F)(F)F)c1`, the survival is 72% (inactive).

As for `Cc1ccccc1NC(=O)c1ccc2[nH]c(C)c(C)c2c1`, the survival was 123% (inactive).

As to `COc1cc(OC)cc(C(=O)Nc2ccccc2-c2nc3ccccc3s2)c1`, the survival is 17% (active).

In the case of `CC(NC(=O)c1cc(-c2ccc(Cl)cc2)on1)c1ccccc1` (stereo not given), the survival is 142% (inactive).

As to `CCC(=O)C1=C(c2ccccc2)N(C(=O)CC)n2c(nnc2-c2ccccc2)S1`, the survival was -5% (active).

For the compound `CC(C)CCn1c(/C=C/c2ccccc2)nc2ccccc21`, the survival was -1% (active).

On to `COc1ccc2[nH]c(=O)c(CN(CCO)S(=O)(=O)c3ccc(Cl)c(C(F)(F)F)c3)cc2c1`, for which the survival is 98% (inactive).

In the case of `COc1ccc(C(=O)Nc2cccc(-c3cn4ccsc4n3)c2)c(OC)c1`, the survival was 70% (inactive).

For the compound `COc1ccc(Cl)cc1NC(=O)NCCn1c(=O)oc2ccc(C)cc21`, the survival was 46% (active).

`COc1cccc(Cc2nc3ccccc3nc2SCC(=O)NCCc2ccccc2)c1`: the survival was 87% (inactive).

For the compound `COc1ccc(OC)c(CCNC(=O)CCn2c(=O)c3cccn3c3cccnc32)c1`, the survival is 84% (inactive).

As to `Cc1cccc(NC(=O)CCCn2c(C)c3cnn(-c4ccccc4)c(=O)c3c2C)c1C`, the survival was 71% (inactive).

On to `COc1ccccc1CNc1ncnc2c1c(-c1ccccc1)cn2-c1ccc(Br)cc1`, for which the survival was 80% (inactive).

Take `Cc1nc(SCCOc2ccccc2F)[nH]c(=O)c1Cc1ccccc1`: the survival was 75% (inactive).

Regarding `Cc1ccc(C(=O)Nc2nc(-c3nnn(-c4cccc(Cl)c4C)c3C)ns2)cc1C`, the survival is 124% (inactive).

As to `Cc1ccc(C)c(-n2c(CCC(=O)O)ccc2-c2ccc(Cl)cc2)c1`, the survival was 75% (inactive).

Turning to `CC(C)C(=O)Nc1nc2c(s1)CC(C(C)(C)C)CC2` (stereo not given), the survival was 92% (inactive).

In the case of `CCOC(=O)c1cnc2ccc(C)cc2c1Nc1ccc(OCc2ccccc2Cl)cc1`, the survival was 2% (active).

For `CC(=O)N1CCCc2cc(S(=O)(=O)N3CCC(C(=O)NC4CCCCC4)CC3)ccc21`, the survival is 94% (inactive).

On to `Cc1ccccc1OCCn1cc(C(=O)c2ccco2)c2ccccc21`, for which the survival is 44% (inactive).

Take `Cc1oc2cc3oc(=O)c(CC(=O)N4CCCCC4)c(C)c3cc2c1C`: the survival is 73% (inactive).

For the compound `C=C(C)Cn1c(SCC(=O)c2ccc(OC)cc2)nc2sc3c(c2c1=O)CCCC3`, the survival was 75% (inactive).

As for `CCc1ccc(N(CC(=O)N2CCCCC2)S(C)(=O)=O)cc1`, the survival was 105% (inactive).

For `COc1cccc(NC(=O)CSc2ncc3c(n2)-c2ccc(Cl)cc2N(C)S3(=O)=O)c1`, the survival was 37% (active).

On to `Cc1cccc(Nc2nc(Nc3cccc(C)c3)nc(N3CCOCC3)n2)c1`, for which the survival is 1% (active).

For the compound `Cc1cc(C)n(-c2nc3ccccc3nc2Nc2cc(Cl)ccc2C)n1`, the survival was 130% (inactive).

`CCc1ccccc1N(C)C(=O)Cn1cnc2sc(C)c(S(=O)(=O)N3CCC(C)CC3)c2c1=O`: the survival was 71% (inactive).

In the case of `O=C(NCC(c1cccnc1)N1CCc2ccccc21)c1cccc(C(F)(F)F)c1` (stereo not given), the survival is 45% (active).

`O=C(CCC1N=C2c3ccccc3N=C(SCc3ccc(Cl)cc3)N2C1=O)NCCc1ccccc1` (stereo not given): the survival was 90% (inactive).

On to `Cc1cccc(OC(C)C(=O)N2CCC(c3nc4ccccc4o3)CC2)c1C` (stereo not given), for which the survival was 75% (inactive).

`O=C(NCc1ccc2c(c1)CCN2C(=O)c1ccc(F)cc1)c1ccco1`: the survival is 115% (inactive).

Consider `COc1ccccc1CCNC(=O)CCn1c(=O)c2cccn2c2ccc(F)cc21`, for which the survival was 44% (active).

As to `Nc1nn(-c2ccccc2)nc1C(=O)OCc1ccccc1`, the survival is 58% (active).

As for `CC(=O)Nc1ccc(NC(=O)c2ccc3c(c2)CCN3S(=O)(=O)c2ccc(Cl)cc2)cc1`, the survival is 113% (inactive).

As to `COc1ccc2c(c1)c1c(c(=O)n(-c3ccccc3)c(=O)n1CC(=O)NCc1ccc(C)cc1)n2C`, the survival was 83% (inactive).

In the case of `Cc1onc(-c2ccccc2Cl)c1C(=O)Oc1ccc(Br)cc1`, the survival was 41% (active).

In the case of `NC(CSC1CCCCO1)C(=O)O` (stereo not given), the survival was 73% (inactive).

Take `O=C(c1ccc2c(c1)N(Cc1ccccc1F)C(=O)c1ccccc1S2(=O)=O)N1CCC(Cc2ccccc2)CC1`: the survival was 71% (inactive).

For `CCOC(=O)C1CCCN(S(=O)(=O)c2ccc3c(c2)CCCN3C(C)=O)C1` (stereo not given), the survival was 80% (inactive).

As for `CCCS(=O)(=O)N1CCN(Cc2ccc(OC)c(OCC)c2)CC1`, the survival was 97% (inactive).

Take `Cc1ccccc1NC(=O)c1c(NC(=O)c2ccccc2)sc2c1CCC2`: the survival is 126% (inactive).

Take `Cc1cccc(C)c1-n1ncc(C(=O)Nc2ccc3c(c2)OCO3)c1C1CCN(C(=O)OC(C)(C)C)CC1`: the survival is 100% (inactive).
